According to PubChem BioAssay AID488890 (Southern Research Specialized Biocontainment Screening …, 2010):
In all, about 320,000 compounds went through this assay and about 1,300 (0.41%) were called active. Another 3% or so got no clear call; they are omitted. No rule for the calls is given here. Not all results are given here. Measured potencies and affinities stand elsewhere.

Experiment: growth inhibition of non-replicating M. tuberculosis (AID 488890);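 also: plate controls were DMSO cells for no effect and high antibiotic wells for full effect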
Settings: Mycobacterium tuberculosis non-replicating, at 25 µM, stronger effect = higher value

Row | Compound | inhibition
1 | Cn1c(=O)c(-c2ccccc2)c(O)c2ccccc21 | 23.1%
2 | COc1ccc(Oc2c(O)c3ccccc3n(C)c2=O)cc1 | 9.82%
3 | CCCCCCn1c(=O)c(C(=O)Nc2cccc(C)n2)c(O)c2ccccc21 | -13.9%
4 | CCCCn1c(=O)c(C(=O)Nc2ccccc2)c(O)c2ccccc21 | -12.7%
5 | CCCCCn1c(=O)c(-c2nc3ccccc3[nH]2)c(O)c2ccccc21 | 1.53%
6 | CC(C)NC(=O)c1c(O)c2cccc3c2n(c1=O)CCC3 | 11.9%
7 | CCCCCn1c(=O)c(C(=O)Nc2ccccc2)c(O)c2ccccc21 | 16.7%
8 | CCCCCn1c(=O)c(C(=O)Nc2ccccc2Cl)c(O)c2ccccc21 | -6.13%
9 | CCCCn1c(=O)c(C(=O)Nc2ccccc2C)c(O)c2ccccc21 | -11.7%
10 | CNC(=O)c1c(O)c2cccc3c2n(c1=O)CCC3 | 45.4%
11 | CC1C/C(=N\NC(=O)c2ccc(NS(=O)(=O)c3ccc(Br)cc3)cc2)CC(C)(C)C1 (centres undefined) | -12.6%
12 | Cc1nc(CCNC(=O)COc2ccccc2)cs1 | -16%
13 | CCCC(=O)n1nc(-c2ccc(Cl)cc2)nc1SC | 64.9%
14 | O=C(CSc1nnc(Nc2ccccc2)s1)Nc1ccc(S(=O)(=O)N2CCOCC2)cc1 | 6.81%
15 | Cc1cccc(N2CCN(C(=O)c3cc(=O)[nH]c4ccccc34)CC2)c1C | 24.4%
16 | CCCC(C)C1c2c(c(C)c(C)oc2=O)Oc2c(C)c(C)oc(=O)c21 (centres undefined) | 25.8%
17 | O=C1c2ccccc2C(=O)N1OS(=O)(=O)c1ccccc1 | 19%
18 | Cc1nn(C)cc1/C=N\NC(=O)c1ccc2c(c1)c(C)c(C)n2Cc1ccccc1 | -7.16%
19 | CCOc1ccccc1NC(=O)NCc1ccccc1F | 13.2%
20 | COc1ccc(/C=N/NC(=O)c2cccc(NC(=O)c3ccccc3)c2)c(C(=O)O)c1OC | 31.1%
21 | Cc1c(CCC(=O)N[C@@H](C)C(=O)O)c(=O)oc2cc3occ(-c4ccccc4)c3cc12 | 0.57%
22 | NS(=O)(=O)c1cc(C(=O)NCCc2ccccn2)ccc1Cl | 7.03%
23 | Cn1cccc1/C=N/NC(=O)c1cccnc1 | 6.3%

Row | Compound | inhibition
24 | Cc1ccsc1/C=N/NC(=O)c1ccc([N+](=O)[O-])cc1 | -7.45%
25 | Cc1ccc(/C=N/NC(=O)c2ccccn2)s1 | 59.8%
26 | Cc1ccc(-n2c(C)cc(/C=N/NC(=O)c3ccncc3)c2C)c(C)c1 | 73.9%
27 | Cc1ccc(/C=N/NC(=O)c2ccc(C(=O)N/N=C/c3ccc(C)s3)o2)s1 | -14.7%
28 | Cc1ccsc1/C=N/NC(=O)c1cccnc1 | -17.1%
29 | O=C(N/N=C/c1cccn1-c1ccccc1)c1ccncc1 | 52.4%
30 | Cc1cccc(C)c1-n1c(C)cc(/C=N/NC(=O)c2ccncc2)c1C | 78%
31 | Nn1c(SCC(=O)NC2CCCCC2)nnc1-c1ccccc1F | 9.14%
32 | COC(=O)Nc1ccc(S(=O)(=O)N2CCCC(C(=O)Nc3cccc4c3OCCO4)C2)cc1 (centres undefined) | 17.4%
33 | Cc1ccc(C(=O)N/C(=C/c2ccc(Cl)cc2)C(=O)Nc2cccc(C(=O)O)c2)cc1 | 17%
34 | Cc1cc(NC(=O)CCC(=O)N(CC(=O)NCC2CCCO2)c2ccc(C)c(C)c2)no1 (centres undefined) | -4.55%
35 | COc1nc(NCCO)nc(Nc2ccc([N+](=O)[O-])cc2)n1 | -18%
36 | CSc1ccc(CCNC(=O)C2CCCN(c3nn4c(=O)cc(C)nc4s3)C2)cc1 (centres undefined) | 5.95%
37 | CC1(C(O)(C#CCN2CCCCC2)c2ccccc2)CCCC1 (centres undefined) | 3.27%
38 | Clc1ccc(Cl)c(-c2nc(-c3ccncc3)no2)c1 | -30.7%
39 | CCc1ccc(OCC(=O)N2CCN(c3ccccc3F)CC2)cc1 | 52.6%
40 | COC(=O)c1ccccc1NC(=O)COC(=O)c1cccnc1 | 2.43%
41 | Cc1cccc(CN2CCSCC2)c1 | 21.4%
42 | Cc1ccc(NC(=O)CNC(=O)c2ccc(C)s2)nc1 | -9.04%
43 | Cc1ccc(/C=N/NC(=O)c2cccnc2)o1 | 7.34%
44 | O=C(N/N=C\c1ccncc1)c1ccc(Br)s1 | 15.2%
45 | Cc1ccc(/C=N/NC(=O)c2ccc(-c3ccccc3)cc2)o1 | 4.22%
46 | O=C(N/N=C/c1cc(Br)cc(Br)c1O)c1ccncc1 | 57.1%

Row | Compound | inhibition
47 | Cc1ccc(/C=N/NC(=O)c2cccnc2)s1 | 75.2%
48 | O=C(N/N=C/c1ccc(Br)s1)c1cccs1 | 79.8%
49 | O=C(N/N=C\c1cc(Br)cs1)c1ccncc1 | 71.3%
50 | O=C(N/N=C/c1cc(Br)c(Br)o1)c1cccnc1 | 40.9%
51 | COc1cc(NS(=O)(=O)c2ccc(NC(=S)NC(=O)c3ccc(F)cc3)cc2)nc(OC)n1 | 42.3%
52 | CCn1c(CN2CCOCC2)nnc1SCC(=O)Nc1cccc(C)c1 | -3.97%
53 | O=C(NCCC(=O)N1CCC2(CC1)NCCc1[nH]cnc12)c1ccc(Br)cc1 | 10.4%
54 | Cn1ncc2c(Nc3ccc(Br)cc3)nc(Nc3ccc(Br)cc3)nc21 | 9.77%
55 | O=C(N/N=C/c1cn(-c2ccccc2)nc1-c1cccs1)c1ccncc1 | 48.3%
56 | O=C(N/N=C/c1cn(-c2ccccc2)nc1-c1cc2ccccc2o1)c1ccncc1 | 42.8%
57 | COc1ccc(N=C2NC(=O)C(CC(=O)NCCc3ccc(OC)c(OC)c3)S2)cc1 (centres undefined) | 14.1%
58 | CC(NC(=O)c1ccc2c(=O)n3c(nc2c1)CCC3)c1ccc(S(N)(=O)=O)cc1 (centres undefined) | -7.93%
59 | Cc1ccc(S(=O)(=O)N2CCCN(C(=O)c3cc4ccccc4[nH]3)CC2)cc1 | 11.2%
60 | COc1cccc(NC(=O)NNS(=O)(=O)c2ccc(OC)cc2OC)c1 | -16.4%
61 | CN1CCN(C(c2cccnc2)c2ccc3cccnc3c2O)CC1 (centres undefined) | 28.6%
62 | Oc1c(C(c2ccccn2)N2CCCCC2)cc(Cl)c2cccnc12 (centres undefined) | 75.4%
63 | CCCCOc1ccc(NC(=O)CSc2nnnn2C)cc1 | 18.5%
64 | Cn1cccc1/C=C1/C(=O)NC(=O)N(Cc2ccc(F)cc2)C1=O | 74.5%
65 | Cn1cccc1/C=C1\C(=O)NC(=O)N(Cc2ccccc2)C1=O | 73%
66 | CC1CN(c2nc3ccccn3c(=O)c2C=O)CC(C)O1 (centres undefined) | 1.76%
67 | CCCn1nnc(NC(=O)c2ccc(-c3cccc(Cl)c3)o2)n1 | 59.5%
68 | CCn1nnc(NC(=O)Cc2ccc(Cl)cc2)n1 | 11.1%
69 | CCn1nnc(NC(=O)c2ccc(-c3ccccc3[N+](=O)[O-])o2)n1 | 9.81%

Row | Compound | inhibition
70 | CCn1nnc(NC(=O)c2ccc(Br)o2)n1 | -5.58%
71 | CCCCc1ccc(-c2nc(-c3ccncc3)no2)cc1 | 22.1%
72 | CC1=C(C(=O)Nc2ccccc2)S(=O)(=O)CCO1 | 68.2%
73 | Cc1ccc(NC(=O)c2ccccc2)cc1 | 25.8%
74 | CCOc1cc(C(=O)Nc2cc(=O)n(C)c(=O)n2C)cc(OCC)c1OCC | 1.17%
75 | Cc1cc(Cl)ccc1C(=O)C1CCCN(C(=O)c2cc(C(C)C)no2)C1 (centres undefined) | 45.6%
76 | CCc1ccccc1NC(=O)N1CCc2ccccc2C1 | -17.5%
77 | CCCCNC(=O)N1CCc2[nH]c3ccccc3c2C1 | 5.76%
78 | COC(=O)C1=NN(C(=O)c2ccc(Cl)cc2)C(O)(c2ccccc2)C1 (centres undefined) | 79.6%
79 | COC(=O)C1=NN(C(=O)c2cccc(Br)c2)C(O)(c2ccc(Cl)cc2)C1 (centres undefined) | 75.6%
80 | CCOC(=O)N1N=C(C)CC1(O)c1ccccc1 (centres undefined) | -14.8%
81 | Cc1cn(C(=O)c2cccc(Br)c2)c(C)n1 | -0.97%
82 | CCOC(=O)C1=NN(C(=O)c2ccccc2)C(O)(c2ccc(C)cc2)C1 (centres undefined) | 73.7%
83 | COC(=O)C1=NN(C(=O)c2ccccc2)C(O)(c2ccc([N+](=O)[O-])cc2)C1 (centres undefined) | 21.5%
84 | OCCC1CN(Cc2nc3ccccc3s2)CCN1C1CCCC1 (centres undefined) | -3.44%
85 | O=C(CSc1nnc2ccccn12)N1CCc2ccccc2C1 | -9.62%
86 | Cc1ccccc1CN1C(=O)/C(=C\c2ccc(C(=O)NCCN3CCOCC3)cc2)Sc2ccccc21 | 34.3%
87 | O=C(COC(=O)c1cccnc1Cl)Nc1cc(S(=O)(=O)N2CCOCC2)ccc1Cl | -5.03%
88 | O=C(CC1CCCCC1)NCC1CCCO1 (centres undefined) | 69.3%
89 | Cc1ccc(N(Cc2cc3ccc(C)cc3[nH]c2=O)S(=O)(=O)c2ccccc2)c(C)c1 | 3.45%
90 | CCCCOC(=O)C1CCC[C@@H](C)N1 (some centres undefined) | -6.13%
91 | CCCCOC(=O)C1CCCC(C)N1 (centres undefined) | 0.64%
92 | Cc1ccc(NC(=O)COC(=O)CN2C(=O)C3CCCCC3C2=O)cc1S(=O)(=O)N1CCOCC1 (centres undefined) | 6.8%

Row | Compound | inhibition
93 | O=C(N/N=C/c1cc([N+](=O)[O-])ccc1O)NC12CC3CC(CC(C3)C1)C2 | 54.2%
94 | CCNC(=O)C(=O)N/N=C/c1cc([N+](=O)[O-])ccc1O | 27.1%
95 | O=C(N/N=C/c1cc([N+](=O)[O-])ccc1O)C1C2CCCCC21 (centres undefined) | 77.2%
96 | O=C1NCCCC1C(=O)N/N=C/c1cc([N+](=O)[O-])ccc1O (centres undefined) | 15.8%
97 | CC1(C)Cc2nc3sc(C(N)=O)c(N)c3cc2CO1 | -3.96%
98 | O=C(CCC1CCCC1)NCCCNC(=O)CCC1CCCC1 | 72.8%
99 | Cc1nc([N+](=O)[O-])c(Sc2nc3ccccc3n2C)n1Cc1ccccc1 | 70.5%
100 | C=C(C)C(=O)Nc1cccc(C2=NOC3(C2)C[C@H](C(N)=O)N(C(=O)CC#N)C3)c1 (some centres undefined) | -3.19%
101 | CCCCCCCCn1cc(C(C)=O)c(=O)[nH]c1=O | 79.8%
102 | CCCCCCCCCn1cc(C(C)=O)c(=O)[nH]c1=O | 71.1%
103 | COc1ccc(-n2nc(C(=O)NCC(=O)O)c3ccccc3c2=O)cc1 | -2.99%
104 | COc1ccc(NC(=O)Nc2cccc(NC(C)=O)c2)c(OC)c1 | 15.4%
105 | COCCNc1nnc(SCC(=O)NNC(=O)c2ccccc2)s1 | -9.33%
106 | CC(=O)Oc1ccc(/C=C2/C(=O)N(c3ccccc3)N=C2C)cc1 | 32.7%
107 | COc1ccc(/C=C2/C(=O)N(c3ccccc3)N=C2C)cc1 | 0.19%
108 | C(=N\N=C\c1ccccc1)/c1ccccc1 | 9.87%
109 | CCc1nn(CCCC(=O)N2CCC(C)CC2)c(=O)c2cc3occc3n12 | 2.85%
110 | O=C(NCc1ccc(Cl)cc1)c1cnccn1 | 68.3%
111 | COc1ccc(CNC(=O)c2cnccn2)cc1 | 66.2%
112 | O=C(NCc1ccncc1)c1cnccn1 | -7.93%
113 | NS(=O)(=O)c1ccc(CNC(=O)c2cnccn2)cc1 | -8.46%
114 | CSc1ccc(NC(=O)NCCCN2CCN(c3ccccc3F)CC2)cc1 | 50.5%
